26 molecules from PubChem BioAssay AID1209 (Sanford-Burnham Center for Chemical Genomics, 2008) can be followed below.

The whole screen tested about 190,000 compounds, of which about 810 (0.43%) were called active. Many of the other results were omitted from the sample, so actives are more common in it than they were. Unmarked numbers belong to inactive results. No stated cut-off is given here; in the data, active means inhibition above about 50%; inactive means the rest.

The target in the test is Mannose-6-phosphate isomerase (Homo sapiens) (UniProt P34949). Nature of the test: inhibitors of human PMI, primary screen, biochemical, fluorescence intensity, coupled assay (AID 1209).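 Further: plate controls were DMSO vehicle for no effect and wells lacking substrate for full effect.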 To be noted: purified PMI enzyme, at 20 µM, hits give high values.
Mannose-6-phosphate isomerase (Homo sapiens), sequence (P34949 whole entry, looked up): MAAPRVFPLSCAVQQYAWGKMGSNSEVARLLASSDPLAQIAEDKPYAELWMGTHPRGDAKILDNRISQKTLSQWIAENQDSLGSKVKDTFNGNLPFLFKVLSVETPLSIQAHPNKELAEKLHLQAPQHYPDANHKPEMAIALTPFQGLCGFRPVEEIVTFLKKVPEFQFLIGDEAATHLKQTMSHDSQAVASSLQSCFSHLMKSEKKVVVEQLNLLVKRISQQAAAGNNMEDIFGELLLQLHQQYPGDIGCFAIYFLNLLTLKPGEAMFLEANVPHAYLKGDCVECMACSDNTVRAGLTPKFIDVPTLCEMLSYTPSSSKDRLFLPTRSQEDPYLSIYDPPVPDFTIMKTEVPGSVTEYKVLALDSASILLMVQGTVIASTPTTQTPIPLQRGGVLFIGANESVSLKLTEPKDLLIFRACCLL
Consider `O=C(Cc1csc(N2CCOCC2)n1)N/N=C/c1ccc(Cl)cc1Cl`, for which the inhibition was 4.7%.

Regarding `CCC(=O)N1c2ccccc2NC2=C(C(=O)CC(C)(C)C2)C1c1cccnc1` (stereo unspecified), the inhibition was 7.2%.

For the molecule `C=CCOc1ccc(CNc2ccc3[nH]c(=O)[nH]c3c2)cc1OC`, the inhibition was 81.1% (active).

`COc1ccc(-c2nnn(CC#N)n2)cc1OC`: the inhibition was -3.6%.

As to `COc1ccc(C2CC(=O)N3CN(Cc4ccco4)CSC3=C2C#N)cc1` (stereo unspecified), the inhibition is 59.1% (active).

For `CCOc1cc2c(C#N)c(N3CCNCC3)nc(N)c2c(N)n1`, the inhibition is 65.4% (active).

Regarding `CC1=CC(=O)C=C(C)C1=NOC(=O)/C=C\c1ccccc1`, the inhibition was 17.8%.

As to `CC1CCN(C(=O)CCc2nnc(-c3ccccc3)o2)CC1`, the inhibition was 1.6%.

Take `O=c1c2c([N+](=O)[O-])cc([N+](=O)[O-])cc2sn1-c1ccc(Br)cc1`: the inhibition is 109% (active).

Turning to `Cc1ccc(N/C=C/C(=O)c2sc(-c3ccccc3)nc2C)cc1`, the inhibition is 14.3%.

As to `COc1cc2c(C#N)c(N3CCCCC3)nc(N)c2c(N)n1`, the inhibition was 66.7% (active).

As for `C/C(CC(=O)N1CCN(C=O)CC1)=N\NC(=O)c1ccc(Cl)cc1`, the inhibition is -0.6%.

In the case of `CC1CC(C)(C)NC(=S)N1CCCC(=O)N1CCN(c2ccccc2F)CC1` (stereo unspecified), the inhibition was -3.8%.

As for `CCOC(=O)c1sc(=S)n(-c2ccccc2OC)c1N`, the inhibition is 21.8%.

As for `CN(CC(=O)NC(=O)NCc1ccccc1)Cc1ccc(Cl)c(Cl)c1`, the inhibition is 14%.

In the case of `CCOC(=O)C(C)n1cnc2c(nnn2-c2ccc(OC)cc2)c1=O` (stereo unspecified), the inhibition was -2.7%.

As to `CC1CCCC/C1=N\NC(=S)Nc1ccccc1` (stereo unspecified), the inhibition was -33.2%.

Consider `O=C(CSc1nnc(-c2ccc(OC(F)F)cc2)o1)N1CCOCC1`, for which the inhibition is -4.5%.

As for `COc1ccc(OC)c(N=C2C(=O)Nc3ccccc32)c1`, the inhibition was 16.4%.

On to `CC1(C)CNc2cc([N+](=O)[O-])ccc2S1`, for which the inhibition was 1.5%.

For the molecule `CCOC(=O)C1CCN(Cc2ccc(OC)c(C)c2OC)CC1`, the inhibition is -4.3%.

On to `OCCCNC(=S)Nc1ccc2nccnc2c1`, for which the inhibition is -2.7%.

In the case of `NC(=O)COC(=O)c1c2c(nc3ccccc13)CCCC2`, the inhibition is -8.6%.

Take `Cc1ccc(Nc2nnns2)cc1C`: the inhibition was 47.5%.

With `Cc1ccc(-c2nnc(CSc3nc4cc5c(cc4cc3C)OCO5)o2)cc1`, the inhibition was 15.5%.

Consider `COc1cc(C(=O)N/N=C/c2ccc(OC)c(CN3CCN(c4ccc(F)cc4)CC3)c2)ccc1O`, for which the inhibition is 22.3%.
